Some test systems named below: SK-MEL-2 melanoma; EKVX NSCLC; SN12C renal; UO-31 renal; TK-10 renal; ACHN renal; CAKI-1 renal; A498 renal; CCRF-CEM leukemia; MOLT-4 leukemia; SR leukemia; OVCAR-8 ovarian; OVCAR-5 ovarian; OVCAR-4 ovarian; SK-OV-3 ovarian; IGROV1 ovarian; OVCAR-3 ovarian; HS 578T breast; NCI/ADR-RES ovarian; RPMI-8226 leukemia.
Test in all cases: NCI-60 one-dose screen, 48 h (100 = growth as untreated, 0 = no growth, -100 = all killed)
Holding throughout (conditions): 10 µM unless noted

Molecules are shown by their SMILES. Compounds without any hit were thinned out: in the full panel of roughly 83,000, 20% have a hit.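 Each cell line was grown in a 96-well plate and treated with one concentration of compound for 48 hours. Values below 10 were considered active.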 A number with no mark means an inactive call. Calls of active or inactive are those of the source.

With `CN1CCN(C(=O)Oc2cc3c(c4ccccc24)[C@H](CCl)CN3C(=O)c2cc3cc(OCCCN4CCC4)ccc3[nH]2)[C@H]2CSSC[C@H]21`, the growth in the assay on SK-MEL-2 melanoma is -92.7% (active); with EKVX NSCLC it was -38.3% (active); in the assay with SN12C renal, -7.03% (active); with UO-31 renal, -11.4% (active); with TK-10 renal, 4.65% (active); in the assay with ACHN renal, -11.6% (active). Moreover, the growth in the assay with CAKI-1 renal is 6.04% (active); in the assay with A498 renal it was -17.6% (active); in the assay on CCRF-CEM leukemia, -25.8% (active); in the assay with MOLT-4 leukemia it was -11.6% (active); in the assay with SR leukemia, -21.2% (active); in the assay on OVCAR-8 ovarian it was -13.1% (active). For the same compound, the growth in the assay on OVCAR-5 ovarian was -19.6% (active); in the assay on OVCAR-4 ovarian, -1.62% (active); in the assay with SK-OV-3 ovarian, -16.5% (active); in the assay on IGROV1 ovarian, 4.39% (active); in the assay with OVCAR-3 ovarian it was -10.9% (active); in the assay on HS 578T breast, -7.11% (active). In the assay on NCI/ADR-RES ovarian, the growth was -29.2% (active).

Consider `COc1ccc2c(c1)N=c1c-2cc2c(O)[nH]c(=S)n2c1=O`, for which the growth in the assay on SK-MEL-2 melanoma was 41.9%; in the assay on EKVX NSCLC it was 48.7%; with SN12C renal, 35.6%; with UO-31 renal it was 47.8%; in the assay on TK-10 renal, 73.5%; in the assay with ACHN renal, 44.9%. The growth in the assay on CAKI-1 renal is 29.7%; in the assay with A498 renal, 105%; in the assay on CCRF-CEM leukemia, 11.1%; in the assay on MOLT-4 leukemia, 35.1%; in the assay on SR leukemia, 21.7%; in the assay on RPMI-8226 leukemia, 62.6%. Besides, the growth in the assay on OVCAR-5 ovarian was 53.5%; in the assay on OVCAR-4 ovarian, 86.9%; in the assay on SK-OV-3 ovarian it was 53.3%; in the assay with OVCAR-3 ovarian, 33.8%; in the assay on HS 578T breast, 21.5%.

On to `CCOc1ccccc1[C@H]1C(C(=O)c2ccc(Cl)cc2)C2(N[C@@H]1c1ccccc1)C(=O)Nc1ccccc12` (some centres not stated), for which the growth was -46.5% (active) in the assay on SK-MEL-2 melanoma; 9% (active) in the assay on EKVX NSCLC; -77.8% (active) in the assay on SN12C renal; 8.77% (active) in the assay on UO-31 renal; 36% with TK-10 renal; 2.68% (active) with ACHN renal. Moreover, the growth is 8.88% (active) in the assay on CAKI-1 renal; -2.33% (active) in the assay on A498 renal; 12.1% with CCRF-CEM leukemia; -26.4% (active) with MOLT-4 leukemia; -38% (active) in the assay on SR leukemia; 28% in the assay with OVCAR-8 ovarian. Also, the growth with OVCAR-5 ovarian was 14.5%; in the assay on OVCAR-4 ovarian it was 17.7%; in the assay with SK-OV-3 ovarian, 26%; in the assay on IGROV1 ovarian, 17.9%; with OVCAR-3 ovarian it was 25.5%; with HS 578T breast, 6.17% (active).

Regarding `O=C(c1ccc(O)cc1)C1[C@H](c2ccccc2Br)[C@@H](c2ccccc2)NC12C(=O)Nc1ccccc12` (some centres not stated), the growth is -3.4% (active) in the assay on SK-MEL-2 melanoma; 28.3% with EKVX NSCLC; 30.2% in the assay on SN12C renal; 28.9% with UO-31 renal; 49.9% in the assay on TK-10 renal; 25.9% in the assay on ACHN renal. Moreover, the growth is 23.6% in the assay with CAKI-1 renal; 52.1% in the assay on A498 renal; 21.3% in the assay with CCRF-CEM leukemia; 3.1% (active) with MOLT-4 leukemia; 56.7% with OVCAR-5 ovarian; 48.3% in the assay with OVCAR-4 ovarian. The growth in the assay on SK-OV-3 ovarian is 70.5%; in the assay on IGROV1 ovarian it was 26.6%; with OVCAR-3 ovarian it was 20.7%; in the assay on HS 578T breast, 49.1%; with NCI/ADR-RES ovarian, 53.1%.

On to `COC(=O)c1c(C(=O)OC)c2c3ccccc3c3ccccc3n2c1C(=O)C(F)(F)F`, for which the growth is 94.4% with SK-MEL-2 melanoma; 98.2% in the assay with EKVX NSCLC; 92.7% with SN12C renal; 65.9% with UO-31 renal; 113% in the assay on TK-10 renal; 93.7% in the assay on ACHN renal. Also, the growth in the assay on CAKI-1 renal was 64.8%; with A498 renal, 138%; in the assay with CCRF-CEM leukemia, 98.2%; with MOLT-4 leukemia, 117%; with SR leukemia it was 81.8%; in the assay with OVCAR-8 ovarian, 99.6%. The growth in the assay on OVCAR-5 ovarian is 99.2%; with OVCAR-4 ovarian, 94.7%; in the assay with SK-OV-3 ovarian, 107%; in the assay on IGROV1 ovarian it was 82.9%; with OVCAR-3 ovarian, 112%; with HS 578T breast, 99.2%. In addition, the growth with NCI/ADR-RES ovarian is 93.7%.

For the compound `O=C(Nc1nc2ccccc2s1)Nc1ccccc1Cl`, the growth is 99.9% in the assay with SK-MEL-2 melanoma; 64.5% in the assay with EKVX NSCLC; 83.9% with SN12C renal; 66.8% in the assay with UO-31 renal; 84.7% in the assay with TK-10 renal; 49.3% with ACHN renal. The growth with CAKI-1 renal was 45.2%; with A498 renal it was 162%; in the assay on CCRF-CEM leukemia, 97.5%; in the assay with MOLT-4 leukemia, 107%; in the assay with SR leukemia, 111%; in the assay with OVCAR-8 ovarian, 48.5%. In addition, the growth in the assay with OVCAR-5 ovarian is 89.6%; with OVCAR-4 ovarian, 34.2%; with SK-OV-3 ovarian, 49.2%; in the assay on IGROV1 ovarian, 79.4%; in the assay on OVCAR-3 ovarian, 111%; in the assay with HS 578T breast, 22.7%. In addition, in the assay on NCI/ADR-RES ovarian, the growth is 76%.

Turning to `O=C(Nc1nc2ccc([N+](=O)[O-])cc2s1)Nc1ccc(Cl)cc1Cl`, the growth in the assay on SK-MEL-2 melanoma was 65%; in the assay with EKVX NSCLC it was 40.7%; in the assay with SN12C renal it was 29.4%; in the assay with UO-31 renal, 59.8%; with TK-10 renal it was 40.9%; in the assay on ACHN renal it was 37.3%. Further, the growth was 57.2% in the assay with CAKI-1 renal; -0.785% (active) in the assay on A498 renal; 33.9% with MOLT-4 leukemia; 47.6% with SR leukemia; 23.5% with RPMI-8226 leukemia; 48.4% with OVCAR-8 ovarian. Moreover, the growth in the assay with OVCAR-5 ovarian is 84.6%; in the assay on OVCAR-4 ovarian it was 54.6%; in the assay with SK-OV-3 ovarian it was 4.05% (active); in the assay with IGROV1 ovarian it was 60.7%; with OVCAR-3 ovarian, 65.4%; in the assay on HS 578T breast it was 46.4%. Besides, the growth with NCI/ADR-RES ovarian is 26.6%.

In the case of `O=C(CSc1nnc(-c2ccc(-c3nc4ccc(Cl)cc4[nH]3)cc2)o1)Nc1ccc(Cl)cc1`, the growth is 14.7% with SK-MEL-2 melanoma; 48.4% in the assay with EKVX NSCLC; -11.6% (active) in the assay on SN12C renal; 30.9% in the assay with UO-31 renal; 73.7% in the assay on TK-10 renal; -69.3% (active) in the assay with ACHN renal. Besides, the growth in the assay with CAKI-1 renal was -40.3% (active); in the assay with A498 renal it was 127%; in the assay with CCRF-CEM leukemia it was 4.89% (active); in the assay on MOLT-4 leukemia, 5.53% (active); with SR leukemia it was 0.703% (active); with OVCAR-8 ovarian it was -31.3% (active). The growth with OVCAR-5 ovarian is 49.3%; with OVCAR-4 ovarian it was 19.1%; with SK-OV-3 ovarian, 81.1%; in the assay on IGROV1 ovarian, 51.2%; with OVCAR-3 ovarian, 5.34% (active); in the assay with HS 578T breast, 14.1%. For the same compound, the growth with NCI/ADR-RES ovarian is 11.4%.

For the origin of these results see PubChem BioAssay (NCI).
